Data reported in PubChem BioAssay.

Tests used:
[1] = tested on: Human papillomavirus type 1a protein E7 (residues 44-93); assay: small molecules binding HPV E7 44-93 – biochemical, small-molecule microarray, residues 44-93, 635 nm fluorescence, primary screen (AID 1108); settings: fluorescence 635 nm, higher = more signal;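 note: E7 fragment applied at 1 µg/mL in TBST for 1 h at 4 C; score combines spot fluorescence with its signal to noise ratio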
[2] = hepatitis C replication reporter changes, two-sided – Huh7 cells, luciferase reporter, HCV replication inhibitor project, primary screen (AID 1109); settings: Huh7 HCV replicon luciferase reporter, 48 h; higher = more signal;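 note: huh7 hepatoma cells harbouring a luciferase neomycin HCV replicon reporter; luciferase luminescence as measure of HCV replicon replication; test concentration not given here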
[3] = target: Left-right determination factor 2 (Homo sapiens) (UniProt O00292); assay: small molecules binding LEFTY2 protein – biochemical, small-molecule microarray, 635 nm fluorescence scan, primary screen (AID 1110); settings: higher = more signal
Chain of Left-right determination factor 2 (Homo sapiens) (O00292 whole entry, looked up): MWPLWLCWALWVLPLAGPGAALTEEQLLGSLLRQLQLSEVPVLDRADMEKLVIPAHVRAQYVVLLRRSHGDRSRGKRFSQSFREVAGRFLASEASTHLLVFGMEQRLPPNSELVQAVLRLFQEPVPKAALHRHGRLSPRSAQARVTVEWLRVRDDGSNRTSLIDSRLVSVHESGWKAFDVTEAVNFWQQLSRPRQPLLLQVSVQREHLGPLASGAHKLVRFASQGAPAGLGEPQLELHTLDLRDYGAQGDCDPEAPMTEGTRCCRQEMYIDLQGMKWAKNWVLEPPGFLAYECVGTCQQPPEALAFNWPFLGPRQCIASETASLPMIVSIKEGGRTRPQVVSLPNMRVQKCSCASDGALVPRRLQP

[4] = target: Calmodulin-1 (Homo sapiens) (UniProt P0DP23); assay: small molecules binding calmodulin-1 with EGTA – biochemical, small-molecule microarray, Cy5-labelled CALM1, profiling panel (AID 1111); settings: Cy5-CALM1 binding fluorescence, higher = more signal;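 note: labelled calmodulin applied in Tris saline Tween buffer holding calcium plus EGTA and DTT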
[5] = target: Calmodulin-1 (Homo sapiens) (UniProt P0DP23); assay: small molecules binding Ca-loaded calmodulin-1 – biochemical, small-molecule microarray, Cy5-labelled CALM1, plus calcium, artefact control for SMM control-protein annotation, profiling panel (AID 1112); settings: Cy5-CALM1 binding fluorescence, higher = more signal;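 note: score merges spot fluorescence with signal to noise from triplicate slides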
[6] = probe aWnt5a binding to arrayed compounds – biochemical, biotinylated probe, 635/667 nm fluorescence, primary screen (AID 1113); settings: small-molecule microarray, higher = more signal;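 note: score merges 667 nm fluorescence intensity with signal-to-noise per printed feature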
[7] = probe aShh binding to arrayed compounds – biochemical, biotinylated probe, 635/667 nm fluorescence, primary screen (AID 1114); settings: small-molecule microarray, higher = more signal;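 note: probe is biotin-labelled aShh protein from a stem cell growth factor screen; measures binding of labelled protein to compounds printed on the slide; score merges feature fluorescence at 667 nm with signal-to-noise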
[8] = probe aNog binding to arrayed compounds – biochemical, biotinylated probe, 635/667 nm fluorescence, primary screen (AID 1115); settings: small-molecule microarray, higher = more signal;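 note: probe is biotinylated aNog protein used at 0.15 µg/mL for 1 h at 4 C; z-score combines 667 nm fluorescence of each spot with its signal to noise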
[9] = target: Torsin-1A-interacting protein 1 (Homo sapiens) (UniProt Q5JTV8); assay: compound microarray binding of lysate hLAP1 – cell lysate, small-molecule microarray, COS7 lysate, 635/667 nm fluorescence, primary screen (AID 1116); settings: 635 nm fluorescence, higher = more signal
Chain of Torsin-1A-interacting protein 1 (Homo sapiens) (Q5JTV8 whole entry, looked up): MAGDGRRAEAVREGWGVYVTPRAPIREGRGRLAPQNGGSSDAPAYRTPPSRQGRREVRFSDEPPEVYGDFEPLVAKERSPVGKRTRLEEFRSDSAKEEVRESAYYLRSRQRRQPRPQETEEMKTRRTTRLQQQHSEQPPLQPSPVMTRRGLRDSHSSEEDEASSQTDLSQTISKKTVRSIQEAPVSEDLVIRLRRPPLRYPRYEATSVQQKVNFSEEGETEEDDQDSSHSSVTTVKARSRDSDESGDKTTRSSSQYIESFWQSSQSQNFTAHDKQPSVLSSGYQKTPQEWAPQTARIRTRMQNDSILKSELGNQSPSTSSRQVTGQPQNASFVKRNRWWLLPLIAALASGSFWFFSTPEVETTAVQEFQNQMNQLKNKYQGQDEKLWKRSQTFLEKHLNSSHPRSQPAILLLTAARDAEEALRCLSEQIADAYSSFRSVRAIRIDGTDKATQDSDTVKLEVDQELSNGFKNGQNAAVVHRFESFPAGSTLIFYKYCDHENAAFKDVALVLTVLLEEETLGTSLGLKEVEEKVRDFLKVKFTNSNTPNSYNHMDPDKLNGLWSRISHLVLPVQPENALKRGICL

[10] = target: Alpha-bungarotoxin (Bungarus multicinctus) (UniProt P60615); assay: compounds binding labelled alpha-BTX control protein – biochemical, small-molecule microarray, Alexa647 label, 635/667 nm fluorescence, artefact control for SMM control protein annotation, profiling panel (AID 1117); settings: alpha-BTX-A647 binding fluorescence, higher = more signal
Chain of Alpha-bungarotoxin (Bungarus multicinctus) (P60615 whole entry, looked up): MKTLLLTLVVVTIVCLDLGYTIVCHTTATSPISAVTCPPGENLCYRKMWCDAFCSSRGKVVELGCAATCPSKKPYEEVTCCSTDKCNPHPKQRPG

Row | SMILES | composite z-score [1] | z-score [2] | composite z-score [3] | composite z-score [4] | composite z-score [5] | composite z-score [6] | composite z-score [7] | composite z-score [8] | composite z-score [9] | composite z-score [10]
1 | [N-]=[N+]=NCc1ccccc1[C@H]1OC(c2ccc(OCCCO)cc2)=N[C@@]1(CCS(=O)(=O)c1ccccc1)C(=O)NCc1ccccc1 | 1.4 | -2.04 | 0.115 | 1.65 | 0.84 | 0.0253 | 0.14 | 0.543 | 0.804 | 2.15
2 | COc1ccc([Si](C)(C)[C@H]2[C@H](CC(=O)N3CCC[C@H]3CO)O[C@@]3(C(=O)N(Cc4ccc(N5CCC5=O)cc4)c4ccccc43)[C@@H]2C)cc1 | 1.13 | -1.88 | 0.794 | 0.865 | 0.0623 | -0.0735 | -0.0709 | -0.484 | 1.53 | 1.79
3 | O=C1C2C=CC(C(O)c3ccc(I)cc3)N(Nc3ccccc3)C2C(=O)N1c1ccccc1 (stereo not given) | 0.898 | 0.0376 | 0.0988 | 2.51 | 1.2 | -0.0399 | 0.184 | 1.4 | 1.83 | 1.71
4 | [N-]=[N+]=Nc1ccccc1C[C@]1(C(=O)NCc2ccccc2)COC(c2ccc(OCCCO)cc2)=N1 | 1.4 | -3.22 | -0.576 | 0.575 | 0.154 | 0.0004 | -0.167 | 0.919 | 1.42 | 1.04
5 | COC(=O)[C@@]1(Cc2ccc(F)cc2)[C@H]2c3cc(C(=O)N(C)C)n(Cc4ccc(O)c(OC)c4)c3C[C@H]2CN1C(=O)c1ccccc1 | 0.347 | -1.05 | -0.0182 | 1.17 | -0.0337 | 0.0776 | 0.207 | -0.186 | -0.105 | 0.412
6 | CO[C@H]1O[C@H](CO)[C@@H](OC(=O)Nc2cccc(F)c2)[C@H](OC(=O)Nc2ccccc2-c2ccccc2)[C@H]1OC(=O)Nc1ccccc1-c1ccccc1 | 1.48 | -3.82 | 0.494 | 0.88 | -0.305 | 0.0692 | -0.0977 | 0.895 | 1.09 | 0.816
7 | CC(C)CNC(=O)[C@@]1(c2ccc([N+](=O)[O-])cc2)CC(=O)N(C2CCCCC2)[C@@H]1c1ccc(CO)cc1 | 0.292 | -1.07 | 0.155 | 0.1 | -0.151 | -0.0539 | -0.0553 | 0.323 | 2 | 0.0127
8 | CC(C)CCC[C@@H](C)[C@H]1CC[C@@]2(C)C3=C(CC[C@]12C)[C@@]1(C)CC[C@H](OC(=O)c2ccccc2)C(C)(C)C1CC3 (stereo not given in full) | 0.359 | -0.313 | 0.593 | -0.0989 | -0.647 | -0.124 | -0.414 | -0.0252 | -0.251 | 0.261
9 | CCOC(=O)C1=C[C@@H](C(C)(C)C)N(S(=O)(=O)c2ccc(C)cc2)[C@H]1c1cccc(Cl)c1 | 0.941 | -2.85 | 0.553 | 1.09 | 0.321 | 0.137 | 0.186 | -0.136 | 0.715 | 1.27
10 | COCCOC(=O)N1C(=O)[C@@]2(c3cc(C#CCNC(N)=O)ccc31)[C@H](c1ccc(OCCO)cc1)N1[C@H](c3ccccc3)[C@H](c3ccccc3)OC(=O)[C@H]1[C@@H]2C(N)=O | 1.33 | -0.106 | 0.437 | 0.741 | 0.585 | -0.089 | 0.225 | 0.54 | 0.803 | 0.667
11 | CN1C=C(C(=O)OCCS(C)(=O)=O)C(C(=O)OCCS(C)(=O)=O)=CC(c2ccc(CO)cc2)=CC1c1cccs1 (stereo not given) | 0.229 | 0.19 | 0.0843 | -0.165 | -0.388 | -0.0405 | 0.0062 | 0.304 | 1.46 | 0.821
12 | CN1C(=O)[C@@]2(Cc3ccccc3)N=C(c3ccc(OCCCO)cc3)O[C@H]2c2ccccc21 | 1.3 | -2.57 | 0.879 | 0.329 | 0.458 | -0.0495 | 0.0372 | 1.26 | 0.344 | 0.846
13 | CN1C(=O)C2C(C1=O)C1C=C(CCCO)C2C(C2CC2)N1Cc1cc2c(cc1Br)OCO2 (stereo not given) | 0.295 | -0.734 | 0.285 | 0.508 | 0.724 | -0.0462 | 0.0893 | 1.21 | 1.33 | 1.58
